Data published in PubChem BioAssay (EPA / NIEHS).
Activity calls are given as the source filed them. Rule for the calls: active = hit-call score of the fitted dose curve at least 0.9, where 1 is the maximum; inactive = score below 0.9.

Experiments:
[1] = ATG_CRE_CIS: Attagene CIS-FACTORIAL HepG2 Assay for human cAMP Responsive Element (CRE) binding protein 3 (AID 2282926); conditions: HepG2 CRE cis-reporter, Attagene multiplexed mRNA; actives raise or lower the signal
Method in brief: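 Capillary electrophoresis of 6-FAM-labelled, HpaI-digested PCR products quantified reporter transcripts. These came from HepG2 transiently transfected with cis-element reporters and exposed to test chemicals for 24 hours, with DMSO defining baseline activity.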

[2] = target: CCAAT/enhancer-binding protein beta (Homo sapiens) (UniProt P17676); assay: ATG_C_EBP_CIS: Attagene CIS-FACTORIAL HepG2 Assay for human CCAAT/Enhancer Binding Protein (C/EBP) beta (AID 2282927); conditions: HepG2 Attagene cis-factorial transcription factor reporter; actives raise or lower the signal
Method in brief: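 HepG2 transiently transfected with multiplexed reporter units under cis-regulatory promoters reporting endogenous C/EBPb activity. After 24 h exposure, reporter mRNA assayed by RT-PCR, fluorescent labelling, HpaI digestion and capillary electrophoresis; bidirectional fitting versus DMSO.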

[3] = ATG_CMV_CIS: Attagene CIS-FACTORIAL HepG2 Assay for human CMV (Internal Marker) (AID 2282928); conditions: HepG2 CMV promoter reporter, transcription factor profiling; actives raise or lower the signal;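 note: endpoint acts as a background internal control marker rather than a target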
Method in brief: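 Fluorescence intensity of RT-PCR-derived reporter fragments, resolved by capillary electrophoresis, gives the signal. HepG2 liver cells bearing transfected cis-element reporters were treated 24 h; activity in either direction was fit relative to DMSO-treated controls.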

[4] = ATG_DR4_LXR_CIS: Attagene CIS-FACTORIAL HepG2 Assay for human Liver X Receptor (LXR), DR4 submotif (AID 2282929); conditions: HepG2 Attagene DR4 cis-reporter, mRNA transcription; actives raise or lower the signal
Method in brief: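 Transiently transfected HepG2 liver cells; cis-regulated reporters; 24 h dosing. RT-PCR plus CE read-out of reporter mRNA. DMSO baseline, bidirectional curve fitting.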

[5] = target: Aryl hydrocarbon receptor (Homo sapiens) (UniProt P35869); assay: ATG_Ahr_CIS: Attagene CIS-FACTORIAL HepG2 Assay for human Aryl Hydrocarbon Receptor (Ahr) (AID 2282930); conditions: HepG2 AhR cis-factorial reporter transcription; actives raise or lower the signal
Method in brief: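 HepG2 cells transiently transfected with cis-element-driven multiplexed reporter units; endogenous AhR activity read as reporter mRNA 24 h after dosing, via RT-PCR, 6-FAM labelling, HpaI digestion and capillary electrophoresis. Bidirectional fit relative to DMSO.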

[6] = ATG_AP_1_CIS: Attagene CIS-FACTORIAL HepG2 Assay for human Activator Protein 1 (AP-1) (AID 2282931); conditions: HepG2 Attagene cis-factorial AP-1 reporter mRNA; actives raise or lower the signal
Method in brief: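 We transfected HepG2 cells transiently with a set of cis-regulated reporter transcription units, dosed them for 24 h, and quantified reporter mRNA via RT-PCR and capillary electrophoresis, scoring gain or loss of signal relative to DMSO.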

[7] = ATG_AP_2_CIS: Attagene CIS-FACTORIAL HepG2 Assay for human Activator Protein 2 (AP-2) (AID 2282932); conditions: HepG2 AP-2 cis-reporter, Attagene transcription factor profiling; actives raise or lower the signal
Method in brief: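 Read-out: fluorescent reporter mRNA via RT-PCR and capillary electrophoresis, 24 h post-dose in transiently transfected HepG2. Endogenous factors drive cis-promoter reporters; gain or loss of signal fitted bidirectionally against DMSO.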

[8] = ATG_BRE_CIS: Attagene CIS-FACTORIAL HepG2 Assay for human Bone Morphogenetic Protein (BMP) Response Element (BRE) (AID 2282933); conditions: HepG2 BMP response element reporter, Attagene transcription factor profiling; actives raise or lower the signal
Method in brief: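 Endogenous transcription factor activity at a BMP response element was monitored in transfected HepG2 cells 24 h after dosing. Fluorescent RT-PCR products were resolved by capillary electrophoresis, and activity was fitted in both directions versus DMSO.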

[9] = target: Retinoic acid receptor alpha (Homo sapiens) (UniProt P10276); assay: ATG_DR5_RAR_CIS: Attagene CIS-FACTORIAL HepG2 Assay for human Retinoic Acid Receptor Alpha (RARE), DR5 submotif (AID 2282934); conditions: HepG2 Attagene cis-factorial RARE DR5 reporter, mRNA; actives raise or lower the signal
Method in brief: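 HepG2 cells transiently transfected with multiplexed reporter units; DR5 cis-element drives reporter through endogenous transcription factors. After 24 h dosing, reporter mRNA quantified by RT-PCR, fluorescent labeling, HpaI digestion and capillary electrophoresis; bidirectional fitting versus DMSO.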

[10] = target: Transcription factor E2F1 (Homo sapiens) (UniProt Q01094); assay: ATG_E2F_CIS: Attagene CIS-FACTORIAL HepG2 Assay for human E2F Transcription Factor 1 (AID 2282935); conditions: HepG2 Attagene cis-reporter, E2F reporter RNA transcripts; actives raise or lower the signal
Method in brief: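 Transient MRTU transfection of HepG2; 24 h compound exposure; RNA → oligo(dT) RT → PCR → FAM label → HpaI cut → CE fluorescence. Gain/loss of signal fit against DMSO.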

Measured: AC50

Sequence of Aryl hydrocarbon receptor (Homo sapiens) (P35869 whole entry, looked up): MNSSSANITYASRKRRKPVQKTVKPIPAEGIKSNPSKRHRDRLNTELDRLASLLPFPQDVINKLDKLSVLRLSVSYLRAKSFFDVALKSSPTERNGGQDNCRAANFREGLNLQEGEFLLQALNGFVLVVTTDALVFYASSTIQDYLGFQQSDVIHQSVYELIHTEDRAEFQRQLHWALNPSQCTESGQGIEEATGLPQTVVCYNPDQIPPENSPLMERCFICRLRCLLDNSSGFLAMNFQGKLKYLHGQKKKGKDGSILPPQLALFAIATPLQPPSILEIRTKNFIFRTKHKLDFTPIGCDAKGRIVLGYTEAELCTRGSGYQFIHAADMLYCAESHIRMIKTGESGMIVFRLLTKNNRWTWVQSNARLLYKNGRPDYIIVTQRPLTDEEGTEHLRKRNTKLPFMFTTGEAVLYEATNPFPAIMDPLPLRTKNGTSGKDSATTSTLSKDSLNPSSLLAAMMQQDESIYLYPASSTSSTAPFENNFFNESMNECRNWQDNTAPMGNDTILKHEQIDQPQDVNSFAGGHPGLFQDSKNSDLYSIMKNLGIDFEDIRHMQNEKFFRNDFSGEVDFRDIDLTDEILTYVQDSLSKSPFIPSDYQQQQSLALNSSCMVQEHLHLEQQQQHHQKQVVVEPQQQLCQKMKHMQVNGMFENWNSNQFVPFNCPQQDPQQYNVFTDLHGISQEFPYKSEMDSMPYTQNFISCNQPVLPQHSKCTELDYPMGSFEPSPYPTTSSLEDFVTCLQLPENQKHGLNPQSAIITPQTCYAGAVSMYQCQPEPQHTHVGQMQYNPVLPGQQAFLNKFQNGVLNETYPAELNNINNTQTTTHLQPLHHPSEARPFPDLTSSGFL
Sequence of Transcription factor E2F1 (Homo sapiens) (Q01094 whole entry, looked up): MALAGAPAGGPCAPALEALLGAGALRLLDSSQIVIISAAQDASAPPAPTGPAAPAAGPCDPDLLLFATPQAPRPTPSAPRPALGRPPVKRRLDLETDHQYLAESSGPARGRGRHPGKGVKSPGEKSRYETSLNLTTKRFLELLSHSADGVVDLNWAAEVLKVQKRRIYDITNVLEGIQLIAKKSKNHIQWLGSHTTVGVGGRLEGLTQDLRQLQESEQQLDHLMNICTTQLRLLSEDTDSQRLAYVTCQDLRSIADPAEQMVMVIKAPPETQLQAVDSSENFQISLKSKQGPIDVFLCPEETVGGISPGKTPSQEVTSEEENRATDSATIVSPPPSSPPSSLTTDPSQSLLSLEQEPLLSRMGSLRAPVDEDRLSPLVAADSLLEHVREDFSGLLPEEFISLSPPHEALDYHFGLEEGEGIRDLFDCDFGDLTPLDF
Sequence of CCAAT/enhancer-binding protein beta (Homo sapiens) (P17676 whole entry, looked up): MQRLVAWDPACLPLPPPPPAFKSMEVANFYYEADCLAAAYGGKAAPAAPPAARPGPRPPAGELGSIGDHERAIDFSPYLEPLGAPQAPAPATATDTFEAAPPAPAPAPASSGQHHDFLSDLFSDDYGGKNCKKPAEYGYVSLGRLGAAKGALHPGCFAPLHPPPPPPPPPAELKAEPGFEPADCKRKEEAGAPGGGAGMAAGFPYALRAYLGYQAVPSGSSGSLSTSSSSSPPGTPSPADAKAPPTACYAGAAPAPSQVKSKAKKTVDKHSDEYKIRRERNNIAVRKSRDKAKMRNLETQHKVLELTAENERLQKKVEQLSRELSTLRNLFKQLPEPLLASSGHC
Sequence of Retinoic acid receptor alpha (Homo sapiens) (P10276 whole entry, looked up): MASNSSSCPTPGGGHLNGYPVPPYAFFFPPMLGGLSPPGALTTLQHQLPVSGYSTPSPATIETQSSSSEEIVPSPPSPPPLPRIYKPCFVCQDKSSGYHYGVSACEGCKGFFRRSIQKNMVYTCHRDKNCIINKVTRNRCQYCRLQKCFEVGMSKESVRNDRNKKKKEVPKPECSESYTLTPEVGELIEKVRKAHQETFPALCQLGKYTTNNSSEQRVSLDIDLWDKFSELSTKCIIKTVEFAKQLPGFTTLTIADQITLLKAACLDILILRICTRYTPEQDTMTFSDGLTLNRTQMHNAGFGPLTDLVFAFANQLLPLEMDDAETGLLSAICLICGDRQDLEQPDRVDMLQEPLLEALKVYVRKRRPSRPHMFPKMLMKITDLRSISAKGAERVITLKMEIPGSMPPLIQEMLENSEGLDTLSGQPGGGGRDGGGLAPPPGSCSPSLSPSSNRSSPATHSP

Cc1ccc(-c2ccccc2)cc1
inactive: all assays above

COc1ccc(CCC(C)=O)cc1
inactive: all assays above

COc1ccc(CCO)cc1
inactive: all assays above

CCCSc1ccc2nc(NC(=O)OC)[nH]c2c1
inactive: all assays above

CCCCCCOC(=O)CCC
inactive: all assays above

CCCCSCCCC
inactive: all assays above

CCCC(=O)OCCc1ccccc1
inactive: all assays above

CCOC(=O)CCc1ccccc1
inactive: all assays above

N#Cc1ccc(CC(=O)c2cccc(C(F)(F)F)c2)cc1
active: [8] 128 µM
inactive: all other assays above

Brc1ccc(Br)c(Br)c1
inactive: all assays above

CN(C)C(=S)SC(=S)N(C)C
inactive: all assays above

CCC1CCCCC1
inactive: all assays above

CCCCCc1ccco1
active: [4] 101 µM | [6] 90.9 µM
inactive: all other assays above

CC(=O)NCCO
inactive: all assays above

CC(Oc1cc(Cl)ccc1Cl)C(=O)O (stereo not given)
inactive: all assays above

CC(=O)CC(=O)Nc1ccccc1
inactive: all assays above

CC(C)C[C@H](NC(=O)OCC1c2ccccc2-c2ccccc21)C(=O)O
inactive: all assays above

CCOc1ccc(N=Nc2ccc(C=Cc3ccc(N=Nc4ccc(OCC)cc4)cc3S(=O)(=O)O)c(S(=O)(=O)O)c2)cc1
active: [5] 12.2 µM | [8] 7.28 µM
inactive: all other assays above

C/C=C(\C)C(=O)OCCc1ccccc1
inactive: all assays above

CN(C)c1ccncc1
inactive: all assays above

CC(=O)c1ccccn1
inactive: all assays above

C=CC(=O)OCCC#N
active: [3] 100 µM | [4] 40.5 µM | [7] 21.6 µM | [8] 26.7 µM
inactive: all other assays above

COc1cccc(OC)c1O
inactive: all assays above

C[C@@H]1CCN(C(=O)[C@H](CCCN=C(N)N)NS(=O)(=O)c2cccc3c2NC[C@H](C)C3)[C@@H](C(=O)O)C1
inactive: all assays above
